Only some compounds are listed: those with a hit (about 0.69% of all), similar ones and a draw of the others.
MRP resist rev – reversal of MRP1-mediated doxorubicin resistance, primary screen, H69AR cells, doxorubicin co-treatment; differential viability (reversal), % at 10 µM; AID 602, 2007; hit rate 0.04% among 85,000; H69AR cells + 2 uM doxorubicin, CellTiter-Glo, 72 h;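 active means viability drop by adding the cancer drug above about 55%, with treated viability meeting a 40% cutoff, limit read from the data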;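 further: larger differential means the compound sensitizes cells more to doxorubicin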
Phagocytosis inh – inhibitors of macrophage phagocytosis, primary screen, imaging, J774A.1 cells, IgG beads | J774A.1 macrophage IgG-bead phagocytosis | inhibition, % at 5 µM | hit rate 0.07% among 110,000;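 active means inhibition above the mean of the plate negative controls plus 5 SD, cut at about 13% in these data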;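 further: phagocytic index as fraction of beads internalized from green versus red external bead signal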
MRP1 act – H69AR viability gain despite doxorubicin, primary screen, MRP-1 activator project, H69AR cells, CellTiter-Glo; viability rescue; viability increase, % at 10 µM; hit rate 0.61% among 140,000; AID 799, 2007;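 active means viability gain under doxorubicin at or above a set limit, the compound median plus 3 SD, cut at about 4.7% in these data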;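 further: MRP-1 overexpressing cells given doxorubicin 25 µM after compound pretreatment; 18-22 h compound pretreatment then 72 h with doxorubicin before readout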
Of the large screens only hits and unclear results are named; the others gave an inactive call.

Cc1nnc(NC(=O)c2cccc(F)c2)s1	none (no result: MRP resist rev, Phagocytosis inh)
Cc1cccc(OCc2nc(-c3nonc3N)no2)c1C	MRP1 act 5.2
CC(=O)N1CCN=C1SCc1ccc(Cl)cc1	MRP1 act 6.4
CCOc1ccc(NC(=O)Nc2cc(-c3ccccc3)sc2C(=O)OC)cc1	MRP1 act 6.1 (no result: MRP resist rev, Phagocytosis inh)
CC(=O)N1CCN=C1SCc1ccccc1	none
Cn1c(NCc2ccccc2)nc2c1c(=O)n(Cc1ccc(Br)cc1)c(=O)n2C	none
c1ccc2c(-c3nc(C4CCCCC4)no3)cc(-c3ccncc3)nc2c1	MRP1 act 7.6
CC1(C)CC(=O)C2=C(C1)c1c(ccc3ccccc13)NC2c1ccc(Br)o1 (centres undefined)	none
COc1ccc2nc(/N=C/c3c(C)[nH]n(-c4ccc(C)cc4)c3=O)sc2c1	none (no result: MRP resist rev)
CSCCC(NC(=O)c1ccccc1Br)C(=O)Nc1ccc(C)cc1 (centres undefined)	none (no result: MRP resist rev)
CC(=O)N1CCN=C1SCc1ccc(C)cc1	MRP1 act 5.6
CC(NC(=O)c1ccc(F)cc1)c1ccc2c(c1)CCCC2 (centres undefined)	none (no result: MRP resist rev)
CCC(C)c1ccc(NC(=S)NN2CCOCC2)cc1 (centres undefined)	none (no result: MRP resist rev)
Cc1ccccc1NC(=O)Cc1nc(CSc2nnc(-c3ccc4c(c3)OCO4)o2)cs1	none
CN(C)CCNC(NC(=O)c1cccs1)C(Cl)(Cl)Cl (centres undefined)	none (no result: MRP resist rev)
Cc1ccc(OCCN2CCN(C(=O)CCC(=O)Nc3nnc(C)s3)CC2)cc1	MRP1 act 7.8 (no result: Phagocytosis inh)
COc1ccc(NC(=O)CCC2CCCCC2)cc1S(=O)(=O)N1CCCCC1	none (no result: MRP resist rev)
CN(C1CCCCC1)S(=O)(=O)c1ccc(C(=O)N2CCN(c3nc4ccccc4s3)CC2)cc1	none (no result: MRP resist rev)
CC(NC(=O)c1ccc(Br)cc1)c1ccc2c(c1)CCCC2 (centres undefined)	MRP1 act 5.6 (no result: MRP resist rev)
O=S(=O)(Nc1nc(-c2sccc2Cl)cs1)c1cc(Cl)ccc1Cl	none (no result: MRP resist rev, Phagocytosis inh)
COc1ccc(-c2cc(-c3nnc(-c4ccncc4)o3)c3ccccc3n2)cc1	none (no result: MRP resist rev)
CC(C)(C)C(=O)NC(=S)NNC(=O)c1sc2ccccc2c1Cl	none (no result: MRP resist rev, Phagocytosis inh)
O=C(Nc1ccccc1Br)C1CC(=O)N(c2ccc3c4c(cccc24)CC3)C1 (centres undefined)	none (no result: MRP resist rev)
Cc1ccc(C(=O)COc2ccccc2-c2ccccc2)cc1C	MRP1 act 5.0 (no result: MRP resist rev)
O=S(=O)(/C=C/c1ccccc1)N1CCN(c2ccccc2)CC1	none
CCOc1ccc2ccccc2c1/C=N/NC(=O)CC1(C)OCCCO1	none (no result: MRP resist rev)
CCCOc1ccc(C(=O)Nc2ccc(N3CCN(C(C)=O)CC3)cc2)cc1	MRP1 act 6.0 (no result: MRP resist rev, Phagocytosis inh)
Cc1nnc(NC(=O)c2c(F)cccc2F)s1	MRP1 act 9.3
CN1C(=O)/C(=C/c2ccc(-c3ccccc3[N+](=O)[O-])o2)SC1=Nc1ccc(Cl)c(C(=O)O)c1	none (no result: MRP resist rev)
Nc1nonc1-c1noc(COc2ccccc2Cl)n1	none
O=C(NCc1ccccn1)c1cc(-c2ccc(-c3ccccc3)cc2)nc2ccccc12	MRP1 act 5.5 (no result: MRP resist rev)
COCCNC(=O)C(C)Oc1ccc(Cl)cc1Cl (centres undefined)	none (no result: MRP resist rev)
C=CCNC(=S)NNC(=O)COc1ccc(Br)cc1	MRP1 act 6.4 (no result: MRP resist rev)
CCCn1nnc(NC(=O)c2sc3ccccc3c2Cl)n1	none
c1ccc(Oc2cc(-n3cncn3)ncn2)cc1	none (no result: MRP resist rev)
CCOC(=O)C(=O)Nc1nnc(CCc2ccccc2)s1	none (no result: Phagocytosis inh)
Cc1ccc(S(=O)(=O)NCCC(=O)Nc2cccc(Cl)c2)cc1	none (no result: MRP resist rev)
O=C(COc1ccccc1-c1ccccc1)c1ccccc1	none (no result: MRP resist rev)
Cc1nc2ccc(NC(=O)NCCCO)cc2s1	none
CCN(CC)C(=S)SCC(=O)c1ccc(Br)cc1	none (no result: MRP resist rev)
O=S(=O)(/C=C/c1ccccc1)Oc1ccccc1	Phagocytosis inh 166.4
CN(C)[C@@H]1CCC[C@@H]1OC(=O)C(c1ccccc1)c1ccccc1	none (no result: MRP resist rev)
Cc1ccc(S(=O)(=O)N2CCC(C(=O)N/N=C/c3cccnc3)CC2)cc1	none (no result: MRP resist rev)
O=C(CN1CCN(c2ccccc2)CC1)Nc1ccc(Oc2ccccc2)cc1	none (no result: Phagocytosis inh)
CCOC(=S)NC(=O)c1sc2ccccc2c1Cl	MRP1 act 8.5 (no result: MRP resist rev, Phagocytosis inh)
N#Cc1cc2c(nc1SCc1ccc(Cl)cc1)CCCC2	MRP1 act 6.8 (no result: Phagocytosis inh)
Cc1cc(Cl)cc(Br)c1OCCCCn1cncn1	none
CC(=O)N1CCN=C1SCc1ccccc1F	MRP1 act 5.1
Cc1ccc(OCCN2CCN(C(=O)CCC(=O)Nc3nnc(C(C)C)s3)CC2)cc1	none
CCOc1ccccc1C(=O)Nc1cnn(Cc2ccc(F)cc2)c1	none (no result: MRP resist rev)
O=C1/C(=C\c2cccs2)N=C(c2cccs2)N1Nc1ccccc1	MRP1 act 6.9
CCn1c(=S)[nH]c2nc3c(cc2c1=O)CCCC3	none (no result: Phagocytosis inh)
C=CCNC(=S)NNC(=O)COc1cccc(Cl)c1	none (no result: MRP resist rev, Phagocytosis inh)
N#Cc1cc2c(nc1SCc1ccccc1)CCCCC2	none
O=C(CN1CCCCCC1)N1c2ccccc2C=Cc2ccccc21	none
CC(=O)N1CCN=C1SCc1ccc(F)cc1	none
COc1ccc(CNc2nc3c(c(=O)n(Cc4ccc(Br)cc4)c(=O)n3C)n2C)cc1	MRP1 act 5.2
Cc1ccc(C(NC(=O)NC(C)c2ccccc2)C(Cl)(Cl)Cl)cc1F (centres undefined)	none (no result: MRP resist rev)
CCCS(=O)(=O)N1CCN(C(=O)c2cccc(OC)c2)CC1	none
O=C(COC(=O)/C=C/c1ccc(Cl)cc1)NCCc1ccccc1	none (no result: MRP resist rev)
Cc1ccnc(N2C(=O)CSC2c2ccc(Cl)cc2)c1 (centres undefined)	none (no result: MRP resist rev)
Cc1cc(Cl)cc(Br)c1OCCNCC(C)O (centres undefined)	Phagocytosis inh 174.1
N#CC1=C2C=Cc3ccccc3N2CCCC1=O	MRP1 act 7.3
CC(=O)N1CCN(c2ccc(NC(=O)c3ccc(C)cc3)cc2)CC1	none
Cc1cnn(-c2cc(Oc3ccccc3)ncn2)c1	MRP1 act 4.8
O=C1/C(=C/c2cccs2)N=C(c2cccs2)N1Nc1ccccc1	none
O=C(CCSc1ccccc1)Nc1ccc(OCc2ccccc2)cc1	none (no result: MRP resist rev, Phagocytosis inh)
COC(=O)c1ccc(CSc2nnc(NC(=O)C3CC(=O)N(c4ccc5c(c4)OCCO5)C3)s2)cc1 (centres undefined)	none (no result: MRP resist rev)
Cc1cc(-c2ccccc2)nc(N/N=C/c2ccc([N+](=O)[O-])cc2)n1	none (no result: MRP resist rev)
O=[N+]([O-])c1ccc(N/N=C/c2ccccc2)c(F)c1	MRP1 act 5.2 (no result: MRP resist rev)
CC(Oc1ccc(Cl)cc1Cl)C(=O)NC1CCSC1=O (centres undefined)	MRP1 act 12.5
CCOC(=O)Cc1csc(NC(=O)c2sc3nc4c(C)cc(C)cc4cc3c2N)n1	none (no result: MRP resist rev)
CCn1c(SCc2ccc(Cl)cc2)nc2nc3c(cc2c1=O)CCCC3	MRP1 act 5.4 (no result: MRP resist rev)
CCCc1cc(-c2nc(-c3ccc(Cl)cc3)cs2)ccn1	none (no result: MRP resist rev)
O=C(NCc1ccccn1)c1cc(-c2ccccc2)nc2ccccc12	none (no result: MRP resist rev)
CCCc1cc(-c2nc(-c3ccc(Br)cc3)cs2)ccn1	MRP1 act 5.0 (no result: MRP resist rev)
CCC(=O)N1CCN=C1SCc1ccccc1	MRP1 act 5.1
CCOC(=O)c1sc(-c2ccc(OC)cc2)cc1NC(C)=O	none (no result: MRP resist rev)
CCCOC(=S)NC(=O)c1sc2ccccc2c1Cl	MRP1 act 5.7 (no result: MRP resist rev, Phagocytosis inh)
Clc1ncc(CN2CCN(Cc3ccccc3)CC2)s1	none (no result: MRP resist rev)
Cc1cc2ccccc2n2c(SCC(=O)Nc3ccc(S(=O)(=O)N4CCC(C)CC4)cc3)nnc12	none (no result: MRP resist rev, Phagocytosis inh)
Cc1ccc(C(=O)CCC(=O)Nc2ccc(Cl)c(S(=O)(=O)Nc3cccc(Cl)c3)c2)cc1	MRP1 act 7.8 (no result: MRP resist rev)
CC(=O)N1CCN=C1SCc1ccccc1Cl	none
CCC(=O)N1CCN=C1SCc1ccc(Cl)cc1	none
Cc1sc2nc(C3CC3)nc(NCCNS(C)(=O)=O)c2c1C	none

Bioassay records as filed in PubChem.
